Sampled rows, rich in hits. Any-hit rate of the full collection: about 6.8%.
KB-V1 cytotox – qHTS assay for MDR1-selective chemotherapeutics: Primary screen using the drug-selected MDR subline cells KB-V1; KB-V1 MDR cells viability, CellTiter-Glo, 72 h; 400,000 tested, 3.4% active; Potency, µM (series often up to 46.1 µM), most hits filed as cytotoxic; further: on the % scale 0 is the no-effect control and ±100 the full control effect; nearly all actives have a fitted effect of over 60% in size
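KB-V1 MDR subline cells in DMEM (phenol-red free, 10% FBS) exposed to compounds in qHTS concentration series for 72 h at 37 degrees C. Viability read by CellTiter-Glo luminescence; concentration-effect curves fitted after normalization and correction.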
MCF10A rereplic – A quantitative high throughput screen for small molecules that induce DNA re-replication in MCF 10a normal breast cells | AID 624296, 2012 | 350,000 tested, 2.9% active | MCF 10A DNA re-replication, Hoechst nuclear intensity, 48 h | Potency, µM (series often up to 46.1 µM), for the others: top-dose activity, positive = re-replication, most hits filed as activators; further: % of control where 0% means no effect; nearly all actives have a fitted effect of over 50% in size
PTAP TSG101 blk – qHTS Assay for Iinhibitors of HIV-1 Budding by Blocking the Interaction of PTAP/TSG101 | Tumor susceptibility gene 101 protein (Homo sapiens), Q99816 | Fluorescence polarization, FITC-PTAP peptide / Tsg101 binding | Potency, µM (highest dose often 115 µM), for the others: at the top dose activity change, negative = inhibition, most hits filed as inhibitors | 340,000 tested, under 10 active | AID 493005, 2010; active means well fitted inhibition curve with a large enough effect in the main read-out, with a control signal flat, not every such curve was filed as active; inconclusive means small, poorly fitted or top-dose-only effect, or effect the other way, or a change in a side signal; inactive means no such curve, though single readings can be large or run the other way; further: % of control where 0% means no effect
Target sequence (Q99816 whole entry, looked up): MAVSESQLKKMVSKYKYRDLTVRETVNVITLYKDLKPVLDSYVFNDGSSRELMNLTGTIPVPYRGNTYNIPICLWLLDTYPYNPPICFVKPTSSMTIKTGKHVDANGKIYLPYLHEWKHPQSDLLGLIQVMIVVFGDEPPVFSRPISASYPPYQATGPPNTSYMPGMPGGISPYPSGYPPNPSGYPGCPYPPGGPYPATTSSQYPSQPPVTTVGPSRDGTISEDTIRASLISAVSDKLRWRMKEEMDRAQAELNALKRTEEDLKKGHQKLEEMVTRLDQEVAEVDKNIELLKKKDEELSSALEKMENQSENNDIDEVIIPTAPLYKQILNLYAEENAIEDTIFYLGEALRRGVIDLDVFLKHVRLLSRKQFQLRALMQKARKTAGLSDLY
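Tsg101 binding domain (10 uM final) was mixed with compound and a FITC-labeled PTAP peptide (50 nM final) in HEPES pH 7.5 buffer with NaCl, Tween 20, EDTA and TCEP; fluorescence polarization was read after 20 min at r.t.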
KB-3-1 tox – qHTS assay for MDR1-selective chemotherapeutics: Primary screen using the parental adenocarcinoma cell KB-3-1. KB-3-1 viability, CellTiter-Glo ATP luminescence, 72 h. Potency, µM (highest dose often 46.1 µM), usual class: cytotoxic. 400,000 tested, 1.4% active; further: on the % scale 0 is the no-effect control and ±100 the full control effect; nearly all actives have a fitted effect of over 60% in size
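Multi-concentration cytotoxicity screen in KB-3-1 cells grown in DMEM lacking phenol red with 10% FBS. After 72 h at 37 °C with compound, ATP-dependent luminescence was recorded.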
SW480 rerep – A quantitative high throughput screen for small molecules that induce DNA re-replication in SW480 colon adenocarcinoma cells; SW480 DNA re-replication, Hoechst DNA content imaging, 48 h; Potency, µM (highest dose often 46.1 µM), without a hit: at the top dose re-replication activation, usual class: activators; 340,000 tested, 1.8% active; further: % of control where 0% means no effect; nearly all actives have a fitted effect of over 55% in size
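First, 250 cells per well were seeded. Next, compound or vehicle (23 nL) was pinned in, plates sat 48 hr at 37 C. Finally Hoechst was added for 40 min before fluorescence scanning.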
PINK1 modulator – A Quantitative High throughput Screen to Identify Chemical Modulators of PINK1 Expression. PINK1 immunofluorescence, high-content cytometry, 24 h. Potency, µM (top dose mostly 76.6 µM), for inactives: at the top dose activation (PINK1 increase), most hits filed as activators. 410,000 tested, 0.2% active; active means well fitted activation curve with a large enough effect; inconclusive means small, poorly fitted or top-dose-only effect; cell line not stated here; further: % of control where 0% means no effect; nearly all actives have a fitted effect of over 65% in size
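Decision-based qHTS: stable cells, 24 h exposure to five compound concentrations, CCCP as control. Fixed cells stained for PINK1 plus nuclear, mitochondrial and cell markers, cytometer read.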
The depositor's hits bear a star; i = inactive; ? = inconclusive; nt = no result shown; [ ] = dose if it differs, or a comment. Unless noted, the call rests on the fitted dose curve; in most records, active means well fitted curve in the direction sought with a large enough effect; inconclusive means small, poorly fitted or top-dose-only effect, or another doubt; inactive means no such curve, though single readings can be large; an effect the other way counts as inactive or inconclusive. Potency means the concentration at half of the fitted maximal effect.

SMILES | KB-V1 cytotox | MCF10A rereplic | PTAP TSG101 blk | KB-3-1 tox | SW480 rerep | PINK1 modulator
N=c1c(S(=O)(=O)c2ccc(Cl)cc2)cc2c(=O)n3ccccc3nc2n1Cc1cccnc1 | i | 8% | ? | i | 29% | 40µM*
Cc1c(Cl)cccc1NC(=O)CCS(=O)(=O)c1ccc2c(c1)CC(C)N2C(=O)C1CC1 (centres undefined) | nt | nt | nt | nt | nt | 2%
CCOCCCNC(=O)c1ccc(NC(=O)N2CCCCc3ccccc32)cc1 | i | nt | nt | i | nt | 0%
O=P(CCCCCCCCCP(=O)(c1ccccc1)c1ccccc1)(c1ccccc1)c1ccccc1 | 15µM* | ? | -4% | ? | 25% | -2%
CCOC(=O)c1cc2c(=O)n3cccc(C)c3nc2n(CCCOC)c1=NC(=O)c1cccnc1 | 12µM* | 22% | -8% | i | 16% | 2%
O=C(COc1ccc(Cl)c(Cl)c1)NN1C(=O)C2C(C1=O)C1C=CC2C12CC2 (centres undefined) | i | 22% | -2% | i | 1µM* | 0%
CCOC(=O)c1[nH]c(C)c(C(=O)c2ccc(C)cc2)c1C | 1.5µM* | 1.5µM* | nt | i | 5.2µM* | ?
CC(Oc1ccc(Cl)cc1Cl)c1nc(-c2ccc(NC(=O)c3cccnc3)cc2)no1 (centres undefined) | i | 27% | 0% | i | -3% | 12%
CCn1c(=O)cc(OCC(=O)N2CCN(c3ccc(C)cc3)C(C)C2)c2ccccc21 (centres undefined) | i | nt | nt | i | nt | 1%
COc1ccc(-c2nnc3n2N(C(C)=O)C(c2ccc(Cl)c(Cl)c2)=C(C(C)=O)S3)cc1 | nt | nt | nt | nt | nt | 0%
Cc1cccc(NC(=S)/N=C(\N)Nc2nc(C)c3cc(C)ccc3n2)c1 | 23µM* | 17% | 0% | i | ? | 2%
CC(C)(C)NS(=O)(=O)c1ccc(CCC(=O)Nc2cc(Cl)ccc2Oc2ccccc2)cc1 | i | -11% | -2% | i | -4% | 1%
CC1CCN(C(=O)/C(=C/c2ccccc2Cl)c2ccccc2)CC1 | i | 16µM* | -5% | i | -1% | -2%
Cc1c(C(=O)NCCc2ccc(Cl)cc2)cccc1-n1cnc2cccnc21 | i | nt | nt | i | nt | 2%
CCc1nn(CC(=O)Nc2ccc(C)c(F)c2)c(=O)c2cc3cc(C)ccc3n12 | i | nt | nt | i | nt | -1%
CN1c2ccccc2-c2nc3ccccc3n2C1c1cccs1 (centres undefined) | ? | 10µM* | 1% | ? | ? | 14%
CC1CCC2C(=O)N(c3ccc(Cc4ccncc4)cc3)C(=O)C2C1 (centres undefined) | 10µM* | -12% | -3% | 4.6µM* | ? | 1%
Cc1cc(C)cc(-n2nnc(C(=O)NCc3ccc4c(c3)OCO4)c2N)c1 | 8.2µM* | ? | -2% | i | -5% | -2%
CCN(CC)S(=O)(=O)c1cc(C(=O)Nc2ccncc2)ccc1Cl | 16µM* | 1% | -3% | 21µM* | -6% | nt
CCOC(=O)/C(=C/c1ccc(N2CCC(c3ccccc3)=N2)cc1)C(C)=O | i | ? | ? | i | ? | -2%
Cc1ccc(C(=O)C2Oc3ccccc3C3CC(c4ccc(C)cc4)=NN23)cc1 (centres undefined) | 21µM* | 10% | -2% | i | 1% | 7%
CCOC(=O)c1[nH]c(C)c(C(=O)Nc2ccc(F)cc2)c1C | i | 1% | 0% | i | 4% | 3%
CCOc1ccccc1C(=O)N(CN1CCCC1=O)c1cccc(Cl)c1 | 12µM* | 1% | -2% | i | 7% | 5%[38.3 µM]
